Test results reported in PubChem BioAssay AID1851 (National Center for Advancing Translational Sciences (NCATS), 2009).
Several values for one entry are separate records, joined by “and”; a condition that tells them apart may be missing. Equal entries are not always repeated. About 5,700 (36%) of roughly 16,000 compounds were called active. Roughly 24% stayed inconclusive and do not appear here. Calls come from the whole dose curve; as a rule, active = well fitted curve in the direction sought with a large enough effect; inconclusive = small, poorly fitted or top-dose-only effect, or effect the other way; inactive = no such curve, though single readings can be large or run the other way. The list shows a part of the results.

Target: Cytochrome P450 1A2 (Homo sapiens) (UniProt P05177)
Sequence (P05177 whole entry, looked up): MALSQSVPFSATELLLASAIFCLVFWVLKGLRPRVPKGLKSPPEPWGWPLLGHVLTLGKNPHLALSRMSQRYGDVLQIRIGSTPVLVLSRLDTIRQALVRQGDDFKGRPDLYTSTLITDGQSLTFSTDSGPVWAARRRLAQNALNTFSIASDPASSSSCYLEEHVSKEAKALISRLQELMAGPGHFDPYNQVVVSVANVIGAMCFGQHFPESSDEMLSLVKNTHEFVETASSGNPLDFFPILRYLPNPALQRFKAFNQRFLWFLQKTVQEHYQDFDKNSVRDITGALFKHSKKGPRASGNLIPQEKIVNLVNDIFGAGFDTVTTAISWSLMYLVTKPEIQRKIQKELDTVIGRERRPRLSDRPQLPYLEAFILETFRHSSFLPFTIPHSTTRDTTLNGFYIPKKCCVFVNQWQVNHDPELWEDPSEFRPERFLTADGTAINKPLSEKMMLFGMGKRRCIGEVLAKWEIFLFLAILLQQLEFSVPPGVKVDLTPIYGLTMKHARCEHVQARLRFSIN
Test: Cytochrome panel assay with activity outcomes
Conditions: recombinant CYP, pro-luciferin dealkylation, luminescence, p450-cyp1a2; series mostly up to 57.1 µM; activity, negative = inhibition: at the top concentration
% is set by controls: 0 for no effect and ±100 for the full control effect.

| SMILES | AC50 | activity, negative = inhibition |
| --- | --- | --- |
| COCCn1c(=O)c(-c2cccc(C#N)c2)nc2cnc(Oc3ccccc3)nc21 | 15.8 µM (active) | – |
| CCCC[C@@H]1CN2[C@H](c3ccc(Br)cc3)[C@@H](C)CC[C@H]2C(=O)O1 | – | -6.09% [at 11.4 µM] (inactive) |
| Cc1ccccc1NS(=O)(=O)c1ccc2[nH]cc(C(=O)N(C)Cc3ccco3)c(=O)c2c1 | 15.8 µM (active) | – |
| COc1cc2nc(N3CCN(C(=O)OCc4ccccc4)[C@H](C(=O)NC(C)(C)C)C3)nc(N)c2cc1OC | – | -14.2% (inactive) |
| COc1cc(/C=N\NC(=O)C2C(=O)NCC2c2ccccc2)cc(OC)c1O (stereo not given) | – | -16.9% (inactive) |
| CCOC(=O)COc1ccc(/C=C/[N+](=O)[O-])c(OCC(=O)OCC)c1 | 3.16 µM (active) | – |
| COc1ccc(/C=C/C(=O)Nc2cc(C(F)(F)F)ccc2Cl)cc1 | 0.447 µM (active) | – |
| OCCNc1nc2ccccc2[nH]1 | – | -21.8% (inactive) |
| CCOCCCn1cnc2c(c1=O)c1nc3ccccc3nc1n2-c1ccccc1 | 4.47 µM (active) | – |
| O=C(O)C1C2C=CC(C2)C1C(=O)N1CCN(C/C=C/c2ccccc2)CC1 (stereo not given) | – | -25.9% (inactive) |
| Cc1nc2cnc(N(C)C)nc2n(-c2ccccc2)c1=O | 2 µM (active) | – |
| O=C(Nc1ccccc1)N1CC2(CCN(C(=O)c3cc(C(F)(F)F)cc(C(F)(F)F)c3)CC2)C1 | – | -6.53% (inactive) |
| CCC1(C)Cc2c(sc3nnn(CC(=O)Nc4ccc(C)cc4)c(=O)c23)CO1 (stereo not given) | 14.1 µM (active) | – |
| CN(C)c1ccc(-c2nc3n(n2)C(c2cccnc2)C2=C(CC(C)(C)CC2=O)N3)cc1 (stereo not given) | 3.16 µM (active) | – |
| CCc1cc2c(=O)n(-c3ccccc3)c(=S)[nH]c2s1 | – | -27.5% (inactive) |
| O=C(Nc1ncc(Cc2cccc(Cl)c2)s1)c1cccs1 | 1.58 µM (active) | – |
| Cc1cccc(N/C(=N\S(=O)(=O)c2ccccc2)C(F)(F)F)c1 | 14.1 µM (active) | – |
| O=C(O)CN1CCN(Cc2ccccc2)C1=O | – | -26.6% (inactive) |
| COc1ccc(COC(=O)N/N=C2/C[C@@H](O)[C@@H](O)[C@@H]3[C@@H]4C(=O)N([C@@H](C)c5ccccc5)C(=O)[C@H]4CC[C@H]23)cc1 | – | -2.7% [at 11.4 µM] (inactive) |
| CCNc1ncc2nc(-c3ccccc3)c(=O)n(CCOC)c2n1 | 3.16 µM (active) | – |
| O=C1c2ccccc2C(=O)N1C[C@]1(C(=O)O)NCCS1(=O)=O | – | -5.5% [at 2.29 µM] (inactive) |
| Cc1ccc(OC[C@H](O)[C@H](C)NC(C)C)c2c1CCC2 | 1.58 µM (active) and 398 nM (active) | – |
| CCOC(=O)c1c2ccc(OCC(=O)N/N=C/c3ccc(Cl)cc3)cc2n2ccccc12 | 3.16 µM (active) | – |

| SMILES | AC50 | activity, negative = inhibition |
| --- | --- | --- |
| Cc1cc(C(C)(C)C)cc(C)c1CC1=NCCN1 | – | 9.92% (inactive) |
| O=C(Nc1ccccc1N1CCN(C(=O)c2ccc(Cl)cc2)CC1)c1cc(Br)ccc1Cl | – | -26.3% (inactive) |
| O=C(NC(=S)Nc1ccc(Oc2ccc(Cl)cc2)cc1)c1ccccc1 | – | -26.7% (inactive) |
| COC(=O)c1ccc(NC(=S)NC2CCCCC2)cc1 | 14.1 µM (active) | – |
| CC(=O)OC[C@@H]1O[C@H](C/C=N\O[C@@H]2O[C@H](COC(C)=O)[C@@H](OC(C)=O)[C@H](OC(C)=O)[C@H]2OC(C)=O)C=C[C@@H]1OC(C)=O | – | -3.65% [at 11.4 µM] (inactive) |
| COc1ccccc1CCn1c(=O)c(-c2ccc(F)cc2)nc2cncnc21 | 1 µM (active) | – |
| Cc1ccc(CC(=O)N2CCN(c3cccc(C(F)(F)F)c3)CC2)cc1 | 31.6 µM (active) | – |
| Clc1ccccc1-c1nc(NCc2cccnc2)c2ccccc2n1 | 0.631 µM (active) | – |
| COc1cc(C(=O)NC(=S)Nc2ccc(Cl)c(C(=O)O)c2)cc(OC)c1OC | – | -16.2% (inactive) |
| CN(C)C(=O)c1ccc(-c2cncnc2N2CCNCC2)cc1 | – | 0.554% (inactive) |
| O=C(c1cnccn1)N1CCC2(CC1)CN(c1ccncc1)C2 | – | -0.142% (inactive) |
| O=S1(=O)N[C@H]2CC[C@@H]3NS(=O)(=O)N[C@H]4CC[C@H](N1)N4S(=O)(=O)N23 | – | 2.05% [at 11.4 µM] (inactive) |
| CN(C)CCCN1c2ccc3ccccc3c2Sc2cccc(Cl)c21 | 1 µM (active) | – |
| COc1ccc(NC(=O)N2CC[C@@]3(CCCNC3)C2)cc1 | – | -8.34% (inactive) |
| CC(C)C(NC(=O)C1CCCCC1)C(=O)NC1CCN(Cc2ccccc2)CC1 (stereo not given) | – | -3.86% (inactive) |
| CCN1CCCC1Cn1cnc2c([nH]c3ccc(C)cc32)c1=O (stereo not given) | 15.8 µM (active) | – |
| O=C(ON=C1CCN(S(=O)(=O)c2ccccc2)CC1)c1ccccc1 | – | -2.38% (inactive) |
| CCOC(=O)C1CCCN(C(=O)c2sc3nc(-c4ccc(OC)cc4)cn3c2C)C1 (stereo not given) | 20 µM (active) | – |
| COCC(=O)N(C)c1nnc(-c2ccc([N+](=O)[O-])cc2)s1 | 3.16 µM (active) | – |
| O=C(O)[C@H]1[C@H](C(=O)O)[C@H](C(=O)O)C[C@@H]1C(=O)O | – | -9.47% [at 11.4 µM] (inactive) |
| CSc1nsc(SC)c1C(=O)Nc1ccc(C)cc1 | 7.08 µM (active) | – |
| NCCOB(c1ccccc1)c1ccccc1 | 15.8 µM (active) | – |
| Oc1ccccc1CNn1cnnc1 | – | -6.12% (inactive) |

| SMILES | AC50 | activity, negative = inhibition |
| --- | --- | --- |
| COc1ccc(O[C@H]2C=C[C@@H](c3ccccc3)O[C@H]2CO/N=C2/c3cc(OC)ccc3O[C@@H](c3cccc(OC)c3)[C@H]2O)cc1 | – | 1.3% [at 11.4 µM] (inactive) |
| CCn1ccc(C(=O)Oc2ccc(Cl)cc2)n1 | 14.1 µM (active) | – |
| CC(C)C[C@H]1C(=O)N2CCC[C@@H]2[C@]2(O)O[C@](NC(=O)[C@H]3C=C4c5cccc6[nH]c(Br)c(c56)C[C@H]4N(C)C3)(C(C)C)C(=O)N12 | – | -20.7% [at 25.6 µM] (inactive) |
| O=C(COc1ccc(Cl)cc1)N(Cc1ccccc1)c1ccccn1 | 2.24 µM (active) | – |
| Cc1cccc(C2NC(=O)c3c(sc(C)c3C)N2)c1O (stereo not given) | 3.55 µM (active) | – |
| COC(=O)c1nn(-c2cccc(C(F)(F)F)c2)c(=O)cc1Sc1ccccn1 | 2.24 µM (active) | – |
| COc1ccccc1CNC(=O)C1CCN(S(=O)(=O)N2CC(C)CC(C)C2)CC1 (stereo not given) | – | -15.6% (inactive) |
| C[C@H](O)[C@H](O)[C@@H]1CNc2nc(N)[nH]c(=O)c2N1 | – | -16% (inactive) |
| N[C@H](C(=O)O)c1ccc(C(=O)O)cc1 | – | -18.9% (inactive) |
| Cc1nc(S(=O)(=O)NC2CCCCC2)c(C#N)c(C)c1Cl | 10 µM (active) | – |
| COc1ccccc1-c1nc(N2CCOCC2)c2ccccc2n1 | 0.501 µM (active) | – |
| O=[N+]([O-])c1cccc(-c2nc(-c3ccccc3)c(-c3cccs3)[nH]2)c1 | 2.51 µM (active) | – |
| NOCC(=O)O | – | -5.6% (inactive) |
| COc1ccc(O[C@H]2C=C[C@@H](c3ccccc3)O[C@@H]2CO/N=C\[C@@H](C)[C@H](OCc2ccccc2)C(C)C)cc1 | – | -3.11% [at 11.4 µM] (inactive) |
| CCN1CCc2nc(N)oc2CC1 | – | -7.3% (inactive) |
| CC(C)(C)NS(=O)(=O)c1ccc(NS(=O)(=O)c2ccc(F)cc2)cc1 | – | 8.66% (inactive) |
| O=C(COc1ccc2ccccc2c1)N1CCN(C(=O)c2cccnc2)CC1 | – | -16% (inactive) |
| COc1ccc(CC(NC(C)=O)C(=O)NC2CCN(C(=O)Nc3ccc(Cl)cc3)CC2)cc1OC (stereo not given) | – | -18.2% (inactive) |
| CCCC[C@@H]1C[C@H]1C(NC(=O)c1cccs1)c1ccccc1C(F)(F)F (stereo not given in full) | 6.31 µM (active) | – |
| CCOC(=O)N/N=C1/C[C@@H](O)[C@@H](O)[C@@H]2[C@@H]3C(=O)N([C@@H](C)c4ccccc4)C(=O)[C@H]3CC[C@@H]12 | – | 3.79% [at 11.4 µM] (inactive) |
| Fc1ccc2nc3[nH]c4ccccc4c3nc2c1 | 1 µM (active) | – |
| O=C(COc1ccccc1-c1ccccc1)N/N=C/c1cccc2ccccc12 | 0.794 µM (active) | – |
| CC(=O)c1cccc(NC=C2C(=O)OC3(CCCCC3)OC2=O)c1 | 3.55 µM (active) | – |

| SMILES | AC50 | activity, negative = inhibition |
| --- | --- | --- |
| Fc1ccc(C2CC(c3ccco3)=NN2c2ccccc2)cc1 (stereo not given) | 1.12 µM (active) | – |
| CO[C@@H]1COC(=O)[C@H]2CCCN2C(=O)C/C=C\[C@@H](C)[C@H](OC)COC(=O)[C@H]2CCCN2C(=O)C/C=C\[C@H]1C | – | -18.1% [at 11.4 µM] (inactive) |
| O=c1oc2c(CN3CCOCC3)c(O)ccc2c2ccccc12 | 1.26 µM (active) | – |
| COc1cccc(-c2cc(=O)c3ccccc3o2)c1N | 0.2 µM (active) | – |
| CCCC(C(=O)OCCN(CC)CC)(c1ccccc1)c1ccccc1 | – | -7.7% (inactive) |
| Nc1ccc(S(=O)(=O)c2ccc(NC(=O)c3cccnc3)cc2)cc1 | – | -21.1% [at 2.29 µM] (inactive) |
| COc1cccc(-c2nccc(N(C)Cc3ccco3)n2)c1 | 0.631 µM (active) | – |
| CC(C)[C@H](NC(=O)OC(C)(C)C)[C@@H](O)CC(=O)OC(C)(C)C | – | -7.19% [at 11.4 µM] (inactive) |
| c1ccc2c(CSCCc3ccncc3)cccc2c1 | 0.178 µM (active) | – |
| O=C(Nc1ccc(N=Nc2ccccc2)cc1)c1ccc(Cl)cc1Cl | – | 11.4% (inactive) |
| C/C(=N/NS(=O)(=O)c1ccc(C)cc1)P(=O)(O)O | – | -10% [at 11.4 µM] (inactive) |
| O=c1c(-c2ccc(F)cc2)nc2cnc(N3CCNCC3)nc2n1-c1ccccc1 | 10 µM (active) | – |
| CC(C)NC(=O)CSc1nnc(C2CC2)n1-c1ccccc1 | – | -6.62% (inactive) |
| C=CC1=C[C@@H](O)C2OC2C12OCCCO2 (stereo not given in full) | – | -8.77% [at 11.4 µM] (inactive) |
| O=C(Nc1ccc(-c2nc3ccccc3o2)cc1)c1ccc(N2CCOCC2)c([N+](=O)[O-])c1 | – | -22.7% (inactive) |
| COc1cc2c(CCNC(C)=O)c[nH]c2cc1Cl | 0.126 µM (active) | – |
| O=C(/C=C/c1ccc(Cl)cc1)NCCSc1ccccc1 | 1.58 µM (active) | – |
| O=[N+]([O-])c1ccc(C2=Nn3c(nnc3-c3ccc(Cl)cc3)SC2)o1 | 0.158 µM (active) | – |
| CSc1ccc(CNc2ccccc2)cc1 | 25.1 µM (active) | – |
| CN(C)CCOC(=O)c1ccc(N)cc1 | – | 1.14% [at 11.4 µM] (inactive) |
| COC(=O)[C@@]1(Cc2ccc(OC)cc2)[C@@H]2C(=CC(=O)[C@H]2CC(=O)C(=O)N2CCCC2)CN1C(=O)c1ccccc1 | – | -15.6% (inactive) |
